# Compound activity (PubChem BioAssay)
# The list is not random: actives were taken first. Their share in the collection is about 6.8%.
# T cruzi growth-1: T. cruzi intracellular proliferation inhibitors, primary screen, cell-based, beta-gal Tulahuen parasites, NIH3T3 host, luminescence; T. cruzi beta-gal in NIH3T3, GalScreen luminescence, 90 h; inhibition, % at 8.34 µM; 77,000 compounds, 5.9% hits; AID 624255, 2012;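 active means mean inhibition above about 93%, with at least 55% of replicates each passing it, limit read from the data, passing the limit was not always enough; inconclusive means only one of those two conditions holds; inactive means neither condition holds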
# Pf Dd2 growth: P. falciparum Dd2 growth inhibitors, primary screen, SYBR Green fluorescence, single dose replicates | 72 h; stronger effect = lower value | 94,000 compounds, 2.3% hits | activity change, % at 10 µM; in the data active means activity change below about -80%; inconclusive means no clear call, values can overlap the other calls
# C diff growth: C. difficile growth inhibitors, primary screen, HTS; Clostridium difficile clinical isolate growth, OD600, 24 h; stronger effect = lower value; growth activity, negative = inhibition, % at 16 µg/mL (by protocol); 86,000 compounds, 0.25% hits; AID 1259249, 2017;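 active means mean growth activity at or below -80% and every replicate also at or below -80%; inconclusive means mean at or below -80% but some replicate above -80%; inactive means mean growth activity above -80%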;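 further: 0% = DMSO wells and -100% = levofloxacin 16 µg/mL wells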
# T cruzi growth-2: T. cruzi intracellular proliferation inhibitors, confirmation, cell-based, NIH3T3 host, beta-gal parasite, luminescence, cherry-pick; T. cruzi beta-gal in NIH3T3, GalScreen luminescence, 90 h; shares compounds with T cruzi growth-1; inhibition, % at 8.35 µM; AID 651739, 2012; 5,600 compounds, 72% hits;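 active means mean replicate inhibition above about 95% and at least 55% of replicates individually reaching it, limit read from the data; inconclusive means only one of the two criteria is met; inactive means neither criterion is met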
# T cruzi growth-3: inhibitors of intracellular T. cruzi replication, confirmation, NIH3T3 host cells, beta-gal parasites, cherry-pick, set 2; shares compounds with T cruzi growth-1; T. cruzi beta-gal in NIH3T3, GalScreen luminescence, 90 h; inhibition, % at 2.09 µM; 5,600 compounds, 21% hits; AID 651740, 2012;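 active means mean inhibition above about 95%, with at least 55% of replicates also reaching it, limit read from the data; inconclusive means meets just one of the two conditions; inactive means meets neither condition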;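 further: plate controls were neutral control median for no effect and positive control median for full effect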
# 3T3 cytotox: cytotoxicity in mouse NIH/3T3 fibroblasts, confirmation, cytotoxicity control for T. cruzi proliferation inhibitor project, cell-based, cherry-pick, single point. shares compounds with T cruzi growth-1. NIH/3T3 viability, CellTiter-Glo ATP luminescence, 90 h. cytotoxicity (signal decrease), % at 8.35 µM. 5,600 compounds, 14% hits. AID 651742, 2012;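 active means mean signal decrease across replicates above about 35% based on untreated-well scatter, with enough replicates individually passing, limit read from the data; inconclusive means no rule stated though some were filed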;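 further: 0% = median of neutral control wells and 100% = median of positive control wells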
# NIH3T3 tox 2: NIH/3T3 fibroblast cytotoxicity, confirmation, cytotoxicity control, cell-based, cherry-pick, single point, set 2; NIH/3T3 viability, CellTiter-Glo ATP luminescence, 90 h; AID 651744, 2012; inhibition, % at 24.9 µM; shares compounds with T cruzi growth-1; 5,600 compounds, 56% hits;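 active means mean loss of cell viability signal at or above a set limit, and enough replicates individually reaching it; inconclusive means meets only the mean limit or only the replicate share; inactive means meets neither condition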;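 further: 0% = median of neutral control wells and 100% = median of positive control wells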
# An asterisk follows results filed as active; ? = inconclusive; / = no result given; ! = a repeat was not active.
SMILES,T cruzi growth-1,Pf Dd2 growth,C diff growth,T cruzi growth-2,T cruzi growth-3,3T3 cytotox,NIH3T3 tox 2
Cc1ccc(S(=O)(=O)Nc2ccc3c(c2)C(=O)N([C@@H](C)CO)C[C@@H](C)[C@@H](CN(C)Cc2ccccc2)OCCCC[C@@H](C)O3)cc1,?,-74,3,94,80,25,105*
CNC[C@H]1OCCCC[C@H](C)Oc2ccc(NC(=O)Nc3ccc(OC)cc3)cc2C(=O)N([C@H](C)CO)C[C@H]1C,3,/,-3,/,/,/,/
Cc1ccc(S(=O)(=O)N[C@@H]2C=C[C@@H](CC(=O)N3CCc4ccccc4C3)O[C@@H]2CO)cc1,14,4,-2,/,/,/,/
CCCNC(=O)[C@@H]1[C@@H](CO)[C@@H]2Cn3c(ccc(-c4ccccc4OC)c3=O)[C@H]1N2C(=O)NCCC,78,20,0,/,/,/,/
Cc1cccc(-c2ccc([C@H]3[C@H]4CN(Cc5cncnc5)CCCCN4[C@H]3CO)cc2)c1,68,4,0,/,/,/,/
C[C@@H]1CN([C@@H](C)CO)C(=O)c2c(c3ccccc3n2C)-c2ccccc2CO[C@@H]1CN(C)S(=O)(=O)c1ccsc1,62,-33,-4,/,/,/,/
C[C@@H]1CCCCO[C@H](CN(C)C(=O)Nc2ccc(F)cc2)[C@H](C)CN([C@H](C)CO)C(=O)c2cc(NC(=O)c3ccccc3)ccc2O1,?,?,-1,102*,62,11,15
COc1ccc(S(=O)(=O)Nc2ccc3c(c2)C(=O)N([C@@H](C)CO)C[C@H](C)[C@@H](CN(C)C(=O)Nc2cccc4ccccc24)O3)cc1,-60,-45,-16,/,/,/,/
C[C@H](CO)N1C[C@H](C)[C@@H](CN(C)C(=O)Nc2ccc(C(F)(F)F)cc2)OCCCC[C@H](C)Oc2ccc(NC(=O)Nc3cccc4ccccc34)cc2C1=O,101*,-86*,-12,104*,94,9,18
COc1ccc(S(=O)(=O)N(C)C[C@@H]2Oc3ccc(NC(=O)Nc4c(C)noc4C)cc3CC(=O)N([C@H](C)CO)C[C@H]2C)cc1,4,21,-3,/,/,/,/
CCCC(=O)Nc1ccc2c(c1)C(=O)N(C)[C@H]1CC[C@H](CC(=O)NCCN3CCCCC3)O[C@H]1CO2,-22,16,-5,/,/,/,/
C[C@H](CO)N1C[C@H](C)[C@@H](CN(C)Cc2ccc(Oc3ccccc3)cc2)Oc2c(NC(=O)Nc3cccc4ccccc34)cccc2C1=O,103,-33,/,/,/,/,/
COc1ccc(NC(=O)N(C)C[C@H]2Oc3cc(-c4ccc(C)cc4)ccc3S(=O)(=O)N([C@@H](C)CO)C[C@H]2C)cc1,106*,-75,0,108*,70,-19,13
C[C@@H]1CCCCO[C@@H](CN(C)CC2CCCCC2)[C@@H](C)CN([C@@H](C)CO)C(=O)c2cc(NS(=O)(=O)c3ccc(Cl)cc3)ccc2O1,64,-19,-7,/,/,/,/
CCC(=O)N1CCCCN2[C@@H](CO)[C@H](c3ccc(C#Cc4ccccc4F)cc3)[C@@H]2C1,124*,-29,-9,109*,91,45*,104*
O=C(NCCCN1CCOCC1)[C@@H]1N[C@@H]2c3ccc(C4=CCCCC4)c(=O)n3C[C@@H]2[C@H]1CO,52,21,-2,/,/,/,/
C[C@@H]1CN([C@@H](C)CO)C(=O)CCCn2cc(nn2)CO[C@H]1CN(C)S(=O)(=O)c1ccc2ccccc2c1,125*!,-4,0,55,1,-6,6
Cc1ccc(S(=O)(=O)N(C)C[C@@H]2OCCCC[C@H](C)Oc3ccc(NS(=O)(=O)c4ccccc4)cc3C(=O)N([C@H](C)CO)C[C@H]2C)cc1,78,-51,0,/,/,/,/
CN1c2ccc(-c3cccc(C#N)c3)cc2[C@@H]2[C@@H](CCN2S(=O)(=O)c2ccc(F)cc2)[C@@H]1CO,105*,-14,3,94,78,45*,22
Cc1cccc(S(=O)(=O)N2CCCCN3[C@@H](CO)[C@@H](c4ccc(C#CC5CC5)cc4)[C@@H]3C2)c1,65,?,43,/,/,/,/
CCNC(=O)C[C@@H]1CC[C@H]2[C@H](COc3ccc(NC(=O)C4CCCCC4)cc3C(=O)N2C)O1,-2,-2,-4,/,/,/,/
CC(C)CC#Cc1ccc2c(c1)O[C@H](CN(C)Cc1ccc(F)cc1)[C@H](C)CN([C@H](C)CO)S2(=O)=O,66,-74,15,/,/,/,/
CO[C@H]1CN(C)C(=O)c2cc(NC(=O)NC(C)C)ccc2OC[C@H](C)NC[C@H]1C,-3,13,-6,/,/,/,/
Cc1ccc(S(=O)(=O)Nc2cccc3c2O[C@H](CN(C)C(=O)NC(C)C)[C@@H](C)CN([C@H](C)CO)C3=O)cc1,38,0,-2,/,/,/,/
O=C(CN1CCOCC1)N1CCCCN2[C@H](C1)[C@H](c1ccc(/C=C/c3ccccc3)cc1)[C@@H]2CO,7,-40,5,/,/,/,/
SMILES,T cruzi growth-1,Pf Dd2 growth,C diff growth,T cruzi growth-2,T cruzi growth-3,3T3 cytotox,NIH3T3 tox 2
C[C@@H]1CN([C@H](C)CO)C(=O)c2cccc(N(C)C)c2O[C@H]1CN(C)Cc1ccc(C(F)(F)F)cc1,101*,-28,2,51,12,-3,103*
O=C(c1cccc(F)c1)N1CC[C@@H]2[C@H]1c1cc(-c3ccccc3F)ccc1N[C@@H]2CO,90,30,-5,/,/,/,/
O=C(Nc1ccc(C(F)(F)F)cc1)Nc1ccc2c(c1)[C@@H]1C[C@H](CC(=O)N3CCc4ccccc4C3)O[C@@H](CO)[C@@H]1O2,153*,-32,-1,103*,114*,13,19
Cc1ccc(S(=O)(=O)Nc2ccc3c(c2)C(=O)N([C@H](C)CO)C[C@@H](C)[C@@H](CN(C)S(=O)(=O)c2ccccc2)OCCCC[C@H](C)O3)cc1,94,-71,-6,/,/,/,/
COc1ccc(NC(=O)Nc2ccc3c(c2)C(=O)N([C@@H](C)CO)C[C@H](C)[C@@H](CN(C)S(=O)(=O)c2c(C)noc2C)OCCCC[C@H](C)O3)cc1,107*,-83*,-5,102*,-8,-12,-7
CCC(=O)Nc1ccc2c(c1)C(=O)N(C)[C@H]1CC[C@@H](CC(=O)NCc3ccccc3Cl)O[C@H]1CO2,18,-7,-3,/,/,/,/
Cc1noc(C)c1NC(=O)N1C[C@H](O)COC[C@H]2O[C@H](CC(=O)NCC3CC3)CC[C@@H]21,-47,/,-4,/,/,/,/
